This note sets out measurements from PubChem BioAssay (Tox21).

The structures appear in SMILES notation. Several values for one entry are separate records, joined by “and”; a condition that tells them apart may be missing. Identical values can stand only once. Records with an inconclusive call do not appear. Where a structure was tested more than once in an assay, its records may differ in their call. Activity calls are given as the source filed them. Unless noted, calls follow the shape of the dose curve; as a rule, active = well fitted curve in the direction sought with a large enough effect in the repeat runs; inconclusive = weak or mixed curves; inactive = no such curve, though single readings can be large; an effect the other way counts as inactive or inconclusive.

Experiment [1] can be described thus: qHTS assay to identify aromatase inhibitors - cell viability counter screen (AID 743084).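 Also: cells stimulated with testosterone during compound exposure; nearly all actives have a fitted effect of over 55% in size.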
A short description of experiment [2]: qHTS assay to identify small molecule that activate the aryl hydrocarbon receptor (AhR) signaling pathway - cell viability counter screen (AID 743086).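 Also: HepG2 liver cells carrying the AhR DRE luciferase reporter; series mostly up to about 70 µM; nearly all actives have a fitted effect of over 45% in size.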 The method, boiled down:
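HepG2-AhR-luc (HG2L7.5c1) cells, 4000/well, were preincubated 5 h at 37C, exposed to compound in qHTS format for 24 hr at 37C, then given CellTiter-Fluor for 30 min; viability was read as fluorescence in the reporter wells.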
(In general: Quantitative high-throughput screening tests each substance at several concentrations.)

The target of experiment [3] is Peroxisome proliferator-activated receptor gamma (Homo sapiens) (UniProt P37231). The experiment can be described thus: qHTS assay to identify small molecule agonists of the peroxisome proliferator-activated receptor gamma (PPARg) signaling pathway (AID 743094; active = well fitted activation curve with a large enough effect in the signal ratio in the repeat runs, not every such curve was filed as active; the % refers to the signal ratio). The method, boiled down:
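Agonism was assessed in a beta-lactamase reporter system, HEK293H cells with a stably integrated UAS-bla construct under PPARg control; the 17 h treatment at 37C preceded a 1 h room-temperature FRET substrate read.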

The target is the same in experiment [4]. The experiment can be described thus: qHTS assay to identify small molecule antagonists of the peroxisome proliferator-activated receptor gamma (PPARg) signaling pathway (AID 743191; calls by dose curve; also: series mostly up to about 63 µM; nearly all actives have a fitted effect of over 30% in size). The method, boiled down: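 GeneBLAzer PPARg UAS-bla HEK293H cells carrying a UAS-driven beta-lactamase reporter were plated at 3000 cells/well, preincubated 5 h at 37C, then given compound for 17 h at 37C; LiveBLAzer B/G FRET substrate was read after 1 h at room temperature.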

The nature of experiment [5]: qHTS assay to identify small molecule antagonists of the peroxisome proliferator-activated receptor gamma (PPARg) signaling pathway - cell viability counter screen (AID 743194). Also: nearly all actives have a fitted effect of over 55% in size. In a few lines: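 PPARg-UAS-bla HEK293H cells were plated, rested 5 h at 37 C, then treated with compounds plus rosiglitazone (50 nM final) for 17 h at 37 C; viability was then read by CellTiter-Glo luminescence after 30 min at room temperature.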

Experiment [6] in a line: qHTS assay for small molecule agonists of the antioxidant response element (ARE) signaling pathway (AID 743202; active = well fitted activation curve with a large enough effect in the signal ratio in the repeat runs, not every such curve was filed as active; the % refers to the signal ratio). The method, boiled down: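 Following a 16 h, 37 C exposure of reporter HepG2 cells (ARE-driven beta-lactamase, 2,000 cells/well) to compounds, FRET substrate was applied for 2 h at room temperature and fluorescence intensity recorded.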
Experiment [7] can be described thus: qHTS assay for small molecule agonists of the antioxidant response element (ARE) signaling pathway - cell viability counter screen (AID 743203; calls by dose curve; also: nearly all actives have a fitted effect of over 55% in size). The method, boiled down: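 ATP content via CellTiter-Glo luminescence served as the viability measure. Cells: ARE-bla HepG2, 2,000 per well. Exposure: 16 hrs, 37C/5% CO2.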
Experiment [8] in a line: qHTS assay for small molecule activators of the heat shock response signaling pathway - cell viability counter screen (AID 743209). Also: nearly all actives have a fitted effect of over 50% in size. The method, boiled down: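 Compounds dissolved in DMSO were added to overnight-plated HSE-bla HeLa cells and left 5 h at 37 C. Cell viability was quantified by luminescence using CellTiter-Glo.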
Experiment [9] is described as follows: qHTS assay to identify small molecule agonists of the peroxisome proliferator-activated receptor delta (PPARd) signaling pathway - cell viability counter screen (AID 743211). Also: nearly all actives have a fitted effect of over 55% in size. The method, boiled down:
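HEK293H PPARd-bla, 3000 cells/well; 5 h preincubation 37C/5% CO2; cpd in DMSO, 17 h 37C; B/G FRET substrate 2 h RT; CellTiter-Glo 30 min RT, luminescence.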

For experiment [10], the target named is Peroxisome proliferator-activated receptor delta (Homo sapiens) (UniProt Q03181). The experiment can be described thus: qHTS assay to identify small molecule agonists of the peroxisome proliferator-activated receptor delta (PPARd) signaling pathway (AID 743212; calls by dose curve). The method, boiled down: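 Beta-lactamase reporter read by fluorescence (LiveBLAzer B/G FRET, 2 h, room temperature). Test agents, in DMSO, incubated at 37 C with PPARd-bla HEK293H cells.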
Peroxisome proliferator-activated receptor delta (Homo sapiens), sequence (Q03181 whole entry, looked up): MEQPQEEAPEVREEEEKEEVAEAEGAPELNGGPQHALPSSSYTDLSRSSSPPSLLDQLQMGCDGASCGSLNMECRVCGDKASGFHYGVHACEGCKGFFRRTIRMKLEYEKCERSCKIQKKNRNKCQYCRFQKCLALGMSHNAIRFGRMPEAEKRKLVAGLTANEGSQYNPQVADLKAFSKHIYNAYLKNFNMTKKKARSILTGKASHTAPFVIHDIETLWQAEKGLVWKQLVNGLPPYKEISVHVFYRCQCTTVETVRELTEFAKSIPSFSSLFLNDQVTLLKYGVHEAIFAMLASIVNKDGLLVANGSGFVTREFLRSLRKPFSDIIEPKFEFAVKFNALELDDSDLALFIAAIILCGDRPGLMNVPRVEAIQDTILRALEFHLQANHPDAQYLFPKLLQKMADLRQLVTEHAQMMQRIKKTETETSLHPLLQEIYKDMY

For experiment [11] the target is unchanged. The experiment can be described thus: qHTS assay to identify small molecule antagonists of the peroxisome proliferator-activated receptor delta (PPARd) signaling pathway (AID 743215; active = well fitted inhibition curve with a large enough effect in the signal ratio in the repeat runs, not every such curve was filed as active; the % refers to the signal ratio;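 also: cells stimulated with agonist L165041 at 300 nM final during compound exposure; series mostly up to about 62 µM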). The method, boiled down:
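Here, a reporter line (HEK293H, beta-lactamase under a UAS) measures PPARd signaling. Compounds are tested against agonist L165041 at 300 nM final concentration over 17 h at 37 C, with fluorescence read after substrate.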

Experiment [12] is described as follows: qHTS assay to identify small molecule agonists of the farnesoid-X-receptor (FXR) signaling pathway - cell viability counter screen (AID 743218). Also: nearly all actives have a fitted effect of over 45% in size. In a few lines: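 Quantitative HTS counter screen measuring ATP-based viability via CellTiter-Glo luminescence in HEK 293T cells carrying a UAS-driven beta-lactamase reporter, after 16 h compound exposure at 37 C.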

A short description of experiment [13]: qHTS assay to identify small molecule antagonists of the farnesoid-X-receptor (FXR) signaling pathway - cell viability counter screen (AID 743221; active = well fitted cell-killing curve with a large enough effect in the repeat runs, not every such curve was filed as active; also: nearly all actives have a fitted effect of over 50% in size). In a few lines:
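Luminescence from CellTiter-Glo measures cytotoxicity in GeneBLAzer FXR-UAS-bla HEK 293T cells. Cells were exposed to compounds with 50 uM chenodeoxycholic acid (final) for 16 h at 37 C, in wells also used for the reporter readout.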

The target in experiment [14] is Aryl hydrocarbon receptor (Homo sapiens) (UniProt P35869). The experiment can be described thus: qHTS assay to identify small molecule that activate the aryl hydrocarbon receptor (AhR) signaling pathway (AID 743085). Also: nearly all actives have a fitted effect of over 15% in size. Also: potency is read from the fitted curve at half-maximal effect.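 As to activation: HG2L7.5c1 human HepG2 liver cells with stably integrated DRE-driven firefly reporter; series mostly up to about 70 µM.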 In a few lines: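 Cell line HG2L7.5c1 (human hepatoma, 20× DRE-luc). Plated, 5 h 37C, compound/DMSO added, 24 h 37C. CellTiter-Fluor 30 min 37C → fluorescence; then ONE-Glo 30 min RT → luminescence.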
Aryl hydrocarbon receptor (Homo sapiens), sequence (P35869 whole entry, looked up): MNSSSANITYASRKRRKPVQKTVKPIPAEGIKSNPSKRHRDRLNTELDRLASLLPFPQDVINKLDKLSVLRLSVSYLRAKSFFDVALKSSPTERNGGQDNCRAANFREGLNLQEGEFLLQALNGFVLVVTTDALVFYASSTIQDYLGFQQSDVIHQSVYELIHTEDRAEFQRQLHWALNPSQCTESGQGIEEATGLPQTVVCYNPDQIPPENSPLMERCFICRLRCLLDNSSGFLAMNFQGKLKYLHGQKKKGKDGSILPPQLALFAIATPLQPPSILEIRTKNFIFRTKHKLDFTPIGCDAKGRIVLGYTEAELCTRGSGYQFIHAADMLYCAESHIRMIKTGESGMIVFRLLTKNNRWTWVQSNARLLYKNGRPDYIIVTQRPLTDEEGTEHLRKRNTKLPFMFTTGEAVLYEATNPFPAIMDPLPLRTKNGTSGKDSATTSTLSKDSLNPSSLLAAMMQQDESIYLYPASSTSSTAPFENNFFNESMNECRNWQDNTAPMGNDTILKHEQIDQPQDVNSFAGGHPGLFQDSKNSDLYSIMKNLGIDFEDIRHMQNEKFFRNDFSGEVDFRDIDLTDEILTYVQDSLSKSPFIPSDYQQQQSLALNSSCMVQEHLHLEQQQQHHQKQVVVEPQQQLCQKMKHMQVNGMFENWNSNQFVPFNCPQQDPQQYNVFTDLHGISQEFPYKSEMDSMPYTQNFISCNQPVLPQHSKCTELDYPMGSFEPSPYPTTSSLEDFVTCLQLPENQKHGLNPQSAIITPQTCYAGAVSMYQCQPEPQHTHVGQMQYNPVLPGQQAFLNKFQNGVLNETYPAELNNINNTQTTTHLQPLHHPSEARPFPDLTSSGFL

Experiment [15] in a line: qHTS assay to identify small molecule antagonists of the peroxisome proliferator-activated receptor delta (PPARd) signaling pathway - cell viability counter screen (AID 743213). Also: nearly all actives have a fitted effect of over 50% in size. The method, boiled down: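 CellTiter-Glo was added to PPARd-bla HEK293H wells following 17 h compound treatment in the presence of 300 nM L165041. Luminescence was recorded after 30 min at room temperature.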

The target of experiment [16] is Bile acid receptor (Homo sapiens) (UniProt Q96RI1). Kind of experiment: qHTS assay to identify small molecule antagonists of the farnesoid-X-receptor (FXR) signaling pathway (AID 743217; active = well fitted inhibition curve with a large enough effect in the signal ratio in the repeat runs, not every such curve was filed as active; the % refers to the signal ratio). The method, boiled down: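 Test compounds are pin-transferred onto FXR-bla HEK 293T cells, then chenodeoxycholic acid is added at 50 uM final. After 16 h at 37 °C, LiveBLAzer B/G substrate is applied for 2 h at room temperature and fluorescence read.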
Bile acid receptor (Homo sapiens), sequence (Q96RI1 whole entry, looked up): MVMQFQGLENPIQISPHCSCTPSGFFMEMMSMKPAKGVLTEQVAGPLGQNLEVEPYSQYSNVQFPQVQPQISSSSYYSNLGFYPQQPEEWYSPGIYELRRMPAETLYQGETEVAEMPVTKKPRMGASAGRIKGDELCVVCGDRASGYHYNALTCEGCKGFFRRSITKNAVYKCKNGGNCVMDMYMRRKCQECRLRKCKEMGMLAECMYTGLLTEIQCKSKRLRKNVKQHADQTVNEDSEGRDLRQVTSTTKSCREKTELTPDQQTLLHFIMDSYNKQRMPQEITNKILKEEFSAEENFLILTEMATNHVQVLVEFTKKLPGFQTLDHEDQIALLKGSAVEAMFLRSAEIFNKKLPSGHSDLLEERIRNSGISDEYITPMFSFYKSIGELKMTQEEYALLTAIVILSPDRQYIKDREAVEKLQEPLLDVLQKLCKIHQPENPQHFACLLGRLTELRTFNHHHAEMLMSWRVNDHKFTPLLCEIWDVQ

For experiment [17] the target is unchanged. Kind of experiment: qHTS assay to identify small molecule agonists of the farnesoid-X-receptor (FXR) signaling pathway (AID 743220; active = well fitted activation curve with a large enough effect in the signal ratio in the repeat runs, not every such curve was filed as active; the % refers to the signal ratio). The method, boiled down:
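FXR-UAS-bla HEK 293T cells carrying a UAS-driven beta-lactamase reporter were plated for 5 h at 37C/5% CO2, then exposed to DMSO-dissolved Tox21 10K compounds for 16 h at 37C. A LiveBLAzer B/G FRET substrate was loaded for 2 h at room temperature before fluorescence reading.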

In experiment [18] the target is Vitamin D3 receptor (Homo sapiens) (UniProt P11473). Kind of experiment: qHTS assay to identify small molecule agonists of the vitamin D receptor (VDR) signaling pathway (AID 743222; calls by dose curve). The method, boiled down: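 Tox21 cell reporter format: VDR-bla line, 16 h compound exposure in 5% CO2 at 37C, then fluorescence intensity after 2 h with LiveBLAzer B/G FRET substrate.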
Vitamin D3 receptor (Homo sapiens), sequence (P11473 whole entry, looked up): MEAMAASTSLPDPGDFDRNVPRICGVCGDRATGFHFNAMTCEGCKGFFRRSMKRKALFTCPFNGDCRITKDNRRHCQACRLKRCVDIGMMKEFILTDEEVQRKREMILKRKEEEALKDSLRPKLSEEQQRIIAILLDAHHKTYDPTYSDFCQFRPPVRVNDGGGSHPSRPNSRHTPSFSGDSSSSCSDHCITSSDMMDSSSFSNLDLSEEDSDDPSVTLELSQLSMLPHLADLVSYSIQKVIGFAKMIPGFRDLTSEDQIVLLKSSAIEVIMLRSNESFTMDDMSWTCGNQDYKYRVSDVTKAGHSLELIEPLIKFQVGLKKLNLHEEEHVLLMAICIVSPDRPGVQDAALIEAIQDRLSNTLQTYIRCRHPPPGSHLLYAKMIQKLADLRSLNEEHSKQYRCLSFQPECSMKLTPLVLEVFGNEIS

Experiment [19] is described as follows: qHTS assay for small molecule activators of the heat shock response signaling pathway (AID 743210; active = well fitted activation curve with a large enough effect in the signal ratio in the repeat runs, with a control signal flat, not every such curve was filed as active; the % refers to the signal ratio; also: series mostly up to about 63 µM). The method, boiled down:
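Heat shock element–beta-lactamase HeLa reporter cells; qHTS with compounds for 5 h at 37 C; detection by FRET substrate fluorescence after 2.5 h at RT.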

For experiment [20], the target named is Vitamin D3 receptor (Homo sapiens) (UniProt P11473). The experiment can be described thus: qHTS assay to identify small molecule antagonists of the vitamin D receptor (VDR) signaling pathway (AID 743223; active = well fitted inhibition curve with a large enough effect in the signal ratio in the repeat runs, not every such curve was filed as active; the % refers to the signal ratio). The method, boiled down: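 Antagonist mode uses 1alpha,25-dihydroxyvitamin D3 at 3 nM final as stimulus. VDR-bla cells receive compounds in DMSO, incubate 16 h at 37C, then a beta-lactamase FRET substrate for 2 h at room temperature before fluorescence measurement.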

Peroxisome proliferator-activated receptor gamma (Homo sapiens), sequence (P37231 whole entry, looked up): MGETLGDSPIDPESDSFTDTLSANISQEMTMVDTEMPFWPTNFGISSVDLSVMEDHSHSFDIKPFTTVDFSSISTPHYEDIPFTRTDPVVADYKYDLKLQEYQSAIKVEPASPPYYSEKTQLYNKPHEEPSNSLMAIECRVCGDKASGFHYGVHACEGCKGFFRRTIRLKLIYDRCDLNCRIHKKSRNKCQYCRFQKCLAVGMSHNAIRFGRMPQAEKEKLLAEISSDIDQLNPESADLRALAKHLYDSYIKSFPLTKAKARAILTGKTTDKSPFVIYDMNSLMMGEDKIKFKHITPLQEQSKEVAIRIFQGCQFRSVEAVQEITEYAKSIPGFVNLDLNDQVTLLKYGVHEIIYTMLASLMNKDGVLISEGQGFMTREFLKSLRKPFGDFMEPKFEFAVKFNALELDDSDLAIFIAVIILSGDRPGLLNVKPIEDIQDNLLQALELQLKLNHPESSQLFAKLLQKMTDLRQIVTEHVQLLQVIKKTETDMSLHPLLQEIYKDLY

`OC(Cn1cncn1)(Cn1cncn1)c1ccc(F)cc1F`: the Potency entry in [1], in experiment [2] and in experiment [6] was “inactive” throughout. For the same compound, the call in [3], in experiment [4], in experiment [5], in [7], in [8] and in [9] was inactive. In addition, the result in experiment [10], in experiment [11], in experiment [12] and in experiment [13] was inactive.
Take `CC(C)[C@@H]1CC[C@@H](C)C[C@H]1O`: the Potency result in experiment [1], in experiment [14], in experiment [2], in [6] and in experiment [16] was “inactive” throughout. The outcome in [3], in experiment [4], in experiment [5], in experiment [7], in experiment [9] and in [10] was inactive. Moreover, the call in experiment [15], in [11], in experiment [12], in experiment [17], in experiment [13] and in [18] was inactive.
Consider `O=C(O)/C=C\C(=O)O`, for which the outcome in experiment [5], in experiment [7], in experiment [8], in experiment [19], in experiment [9] and in experiment [10] was inactive. Also, the compound was called inactive in experiment [11], in experiment [12] and in experiment [13]. Further, the Potency entry in experiment [6] was “inactive”.
For the compound `c1ccc2[nH]ccc2c1`, the Potency result in [1], in [2] and in experiment [6] was “inactive” throughout. Besides, in [14], the Potency result was “inactive and 30.1 µM (active) and 27.3 µM (active)”. Also, the outcome in experiment [3], in experiment [4], in experiment [5], in [7], in [19] and in [9] was inactive. The compound was called inactive in [10], in [11], in [12] and in [13].
For `CCCC(CCC)C(=O)O`, the Potency result in [1], in experiment [14], in experiment [2] and in [6] was “inactive” throughout. Besides, the result in [3], in [4], in experiment [5], in experiment [7], in experiment [19] and in experiment [9] was inactive. Besides, the result in experiment [15], in [12], in [13], in experiment [18] and in experiment [20] was inactive.
On to `O=C(O)c1cccnc1`, for which the Potency result in [1], in [14], in [2] and in [6] was “inactive” throughout. In addition, the outcome in experiment [5], in [7], in experiment [19], in experiment [9], in experiment [15] and in experiment [12] was inactive. The compound was called inactive in experiment [13].
On to `Cc1ccc(S(=O)(=O)NC(=O)NN2CCCCCC2)cc1`, for which the Potency entry in [1], in [14], in experiment [2] and in experiment [6] was “inactive” each time. Further, the call in experiment [3], in experiment [4], in experiment [5], in [7], in experiment [19] and in [9] was inactive. In addition, the call in [10], in [11], in [12] and in [13] was inactive.
With `O=c1ccc2ccccc2o1`, the Potency result in [1], in [14], in experiment [2], in experiment [6] and in experiment [16] was “inactive” in each case. Also, the compound was classed as inactive in experiment [3], in experiment [4], in [5], in experiment [7], in experiment [19] and in experiment [9]. The result in experiment [15], in experiment [12], in [17] and in experiment [13] was inactive.
For the compound `COc1c2occc2cc2ccc(=O)oc12`, the Potency result in experiment [2], in [6] and in [16] was “inactive” throughout. Moreover, the result in experiment [5], in experiment [7], in experiment [9], in experiment [15], in experiment [12] and in experiment [17] was inactive. Moreover, the compound was called inactive in experiment [13].
As for `Cc1ccc(C)c(OCCCC(C)(C)C(=O)O)c1`, the Potency result in experiment [1], in experiment [2], in experiment [6] and in experiment [16] was “inactive” in each case. In addition, in [14], the Potency entry was “inactive and 48.9 µM (active)”. In addition, the compound was called inactive in experiment [5], in experiment [7], in experiment [19], in experiment [9], in experiment [10] and in experiment [15]. Moreover, the outcome in experiment [11], in experiment [12], in [17] and in experiment [13] was inactive.
